In PubChem BioAssay (Tox21):
Unmarked numbers belong to inactive results. Inconclusive results are not listed. Entries that show only a call come without a potency. Active and inactive are the calls of the source. The call rests on the fitted dose curve.

Key:
[1] = target: Acetylcholinesterase (Homo sapiens) (UniProt P22303); experiment: Acetylcholinesterase (AChE) small molecule antagonists: colormetric cell-based qHTS assay (AID 1347395); further: nearly all actives have a fitted effect of over 30% in size; further: potency means the concentration at half of the fitted maximal effect
How it was run: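 Colorimetric readout: DTNB quantifies thiocholine from acetylthiocholine hydrolysed by endogenous AChE of SH-SY5Y cells (2,000/well, plated overnight). Compound pretreatment 30 min, substrate incubation 90 min, both 37 C.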

[2] = target: Acetylcholinesterase (Homo sapiens) (UniProt P22303); experiment: Acetylcholinesterase (AChE) small molecule antagonists: fluorescence cell-based qHTS assay (AID 1347398); conditions: Potency: AChE activity; outcome: AChE activity; further: nearly all actives have a fitted effect of over 50% in size; further: potency means the concentration at half of the fitted maximal effect
How it was run: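 Homogeneous quantitative HTS format. SH-SY5Y cells seeded at 2,000 per well settle overnight at 37 C. Compound pretreatment runs 30 min (37 C, 5% CO2); substrate/probe mix then reacts 40 min at RT before reading 490/520 nm.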

[3] = target: Acetylcholinesterase (Homo sapiens) (UniProt P22303); experiment: Acetylcholinesterase (AChE) small molecule antagonists: enzyme-based qHTS assay with human liver microsomes (AID 1347399); conditions: Potency: qHTS inhibition; outcome: qHTS inhibition; further: nearly all actives have a fitted effect of over 60% in size
How it was run: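 Recombinant human AChE (50 mU/mL in the enzyme mix) and human liver microsomes (0.25 mg/mL final) were preincubated with compound and NADPH (0.25 mg/mL final) for 30 min at 37 C. Acetylthiocholine/DTNB was then added; thiocholine was read colorimetrically after 10 min at room temperature.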

Acetylcholinesterase (Homo sapiens), sequence (P22303 whole entry, looked up): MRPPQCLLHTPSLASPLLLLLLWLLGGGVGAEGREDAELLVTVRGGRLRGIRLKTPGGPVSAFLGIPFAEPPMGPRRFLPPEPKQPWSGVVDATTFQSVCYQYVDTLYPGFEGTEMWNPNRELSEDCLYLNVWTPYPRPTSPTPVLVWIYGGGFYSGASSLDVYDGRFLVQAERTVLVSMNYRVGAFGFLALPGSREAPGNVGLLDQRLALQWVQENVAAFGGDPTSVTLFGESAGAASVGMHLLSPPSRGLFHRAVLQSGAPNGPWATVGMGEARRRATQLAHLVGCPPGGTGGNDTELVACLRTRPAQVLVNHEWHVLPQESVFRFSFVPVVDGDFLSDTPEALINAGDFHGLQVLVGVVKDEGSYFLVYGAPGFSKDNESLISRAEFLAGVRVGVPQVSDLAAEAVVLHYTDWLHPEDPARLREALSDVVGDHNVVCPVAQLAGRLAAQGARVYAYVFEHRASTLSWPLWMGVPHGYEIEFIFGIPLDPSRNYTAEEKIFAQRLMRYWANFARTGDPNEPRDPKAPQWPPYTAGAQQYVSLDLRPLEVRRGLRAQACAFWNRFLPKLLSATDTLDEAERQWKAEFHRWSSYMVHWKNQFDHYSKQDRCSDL

Question: Which results are given for `CC(=O)O[C@H]1C[C@@H]2CC[C@@H]3[C@H](CC[C@@]4(C)[C@H]3C[C@H]([N+]3(C)CCCCC3)[C@@H]4OC(C)=O)[C@@]2(C)C[C@@H]1N1CCCCC1`?
Answer: Potency [1]: 17.4 µM (active); Potency [2]: 6.92 µM (active); Potency [3]: inactive

Question: `Nc1c(NC/C=C\COc2cc(CN3CCCCC3)ccn2)c(=O)c1=O` was tested. Which Potency [1] did it give?
Answer: 13.5 µM (active)

Question: And the activity change, negative = inhibition [2]?
Answer: -23% [at 23.8 µM]

Question: And the activity change, negative = inhibition [3]?
Answer: 0.669% [at 23.6 µM]

Question: What does the source list for `CC/C=C\CCCCO`?
Answer: Potency [1]: inactive; Potency [2]: inactive; Potency [3]: inactive

Question: Which Potency [1] does the source give for `COc1cc(N)ccc1C` here?
Answer: inactive

Question: What about the Potency [2] of the same molecule?
Answer: inactive

Question: What about the Potency [3] of the same molecule?
Answer: inactive

Question: For `CCCCCCCCCOC(=O)c1ccc(O)cc1`, which Potency [1] is on record?
Answer: inactive

Question: And the Potency [2]?
Answer: inactive

Question: And the Potency [3]?
Answer: inactive

Question: For `COc1cc(C(=O)NC2CCN(C)CC2)ccc1Nc1ncc2c(n1)N(C1CCCC1)CC(F)(F)C(=O)N2C`, which Potency [1] is on record?
Answer: 32.6 µM (active)

Question: What about the Potency [2] of the same molecule?
Answer: 11.6 µM (active)

Question: What about the Potency [3] of the same molecule?
Answer: inactive

Question: What does the source list for `CCCCCCCCCCCCCCCC`?
Answer: Potency [1]: inactive; Potency [2]: inactive; Potency [3]: inactive

Question: With `CCN(CC)c1ccc(N)cc1` as the molecule, how does the Potency [1] read?
Answer: 32.6 µM (active)

Question: What about the Potency [2] of the same molecule?
Answer: 32.6 µM (active)

Question: And the Potency [3]?
Answer: inactive

Question: For `Nc1c(N=Nc2ccc(-c3ccc(N=Nc4cc(S(=O)(=O)O)c5ccccc5c4N)cc3)cc2)cc(S(=O)(=O)O)c2ccccc12`, which Potency [1] is on record?
Answer: 79.6 µM (active)

Question: What about the Potency [2] of the same molecule?
Answer: 71 µM (active)

Question: What about the Potency [3] of the same molecule?
Answer: inactive

Question: `O=c1[nH]c(=O)n([C@H]2C[C@H](O)[C@@H](CO)O2)cc1I` was tested. Which Potency [1] did it give?
Answer: inactive

Question: What about the Potency [2] of the same molecule?
Answer: inactive

Question: And the Potency [3]?
Answer: inactive

Question: For `Clc1ccc(C(Cn2ccnc2)OCc2ccc(Sc3ccccc3)cc2)c(Cl)c1` (centres undefined), which Potency [1] is on record?
Answer: inactive

Question: And the Potency [2]?
Answer: inactive

Question: What about the Potency [3] of the same molecule?
Answer: inactive

Question: For `CCc1cc(SCc2sc(-c3ccc(C(F)(F)F)cc3)nc2CN2CCN(c3ccc(OC)cc3)CC2)ccc1OCC(=O)O`, which Potency [1] is on record?
Answer: inactive

Question: And the Potency [2]?
Answer: inactive

Question: What about the Potency [3] of the same molecule?
Answer: inactive

Question: With `OCCC(O)CO` (centres undefined) as the molecule, how does the Potency [1] read?
Answer: inactive

Question: And the Potency [2]?
Answer: inactive

Question: What about the Potency [3] of the same molecule?
Answer: inactive

Question: Which Potency [1] does the source give for `c1ccc(-c2ccc(C(c3ccccc3)n3ccnc3)cc2)cc1` (centres undefined) here?
Answer: inactive

Question: What about the Potency [2] of the same molecule?
Answer: inactive

Question: And the Potency [3]?
Answer: inactive

Question: How did the Potency [1] turn out when `C[C@@H]1C[C@H]2[C@@H]3CCC4=CC(=O)C=C[C@]4(C)[C@@]3(Cl)[C@@H](O)C[C@]2(C)[C@@]1(OC(=O)c1ccco1)C(=O)CCl` was run?
Answer: inactive

Question: And the Potency [2]?
Answer: inactive

Question: What about the Potency [3] of the same molecule?
Answer: inactive

Question: What does the source list for `CCOc1nc2cccc(C(=O)OC(C)OC(=O)OC3CCCCC3)c2n1Cc1ccc(-c2ccccc2-c2nn[nH]n2)cc1` (centres undefined)?
Answer: Potency [1]: inactive; Potency [2]: inactive; Potency [3]: inactive

Question: For `O=C(O)CCCCCCCCCCCBr`, which Potency [1] is on record?
Answer: inactive

Question: And the Potency [2]?
Answer: inactive

Question: What about the Potency [3] of the same molecule?
Answer: inactive

Question: What does the source list for `O=C(O)Cc1ccc(CCNS(=O)(=O)c2ccc(Cl)cc2)cc1`?
Answer: Potency [1]: inactive; Potency [2]: inactive; Potency [3]: inactive
